Experimental findings from PubChem BioAssay AID1030 (National Center for Advancing Translational Sciences (NCATS), 2008) are described below.

The campaign covered roughly 220,000 compounds. About 16,000 (7.3%) were called active. Roughly 25% stayed inconclusive and do not appear here. The full list was thinned out, with actives kept by preference. Values without a mark were called inactive. The call rests on the fitted dose curve; in most records, active means well fitted inhibition curve with a large enough effect (not every such curve was filed as active); inconclusive means small, poorly fitted or top-dose-only effect, or another doubt; inactive means no such curve, though single readings can be large or run the other way.
Potency means the concentration at half of the fitted maximal effect.

The target in this experiment is Aldehyde dehydrogenase 1A1 (Homo sapiens) (UniProt P00352). The experiment can be described thus: qHTS Assay for Inhibitors of Aldehyde Dehydrogenase 1 (ALDH1A1).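 On activity, negative = inhibition: plate controls were no enzyme wells and a reference inhibitor.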 The settings on record: Purified ALDH1A1, NADH fluorescence, propionaldehyde substrate; series mostly up to 75.3 µM; activity, negative = inhibition: at the top concentration.
Aldehyde dehydrogenase 1A1 (Homo sapiens), sequence (P00352 whole entry, looked up): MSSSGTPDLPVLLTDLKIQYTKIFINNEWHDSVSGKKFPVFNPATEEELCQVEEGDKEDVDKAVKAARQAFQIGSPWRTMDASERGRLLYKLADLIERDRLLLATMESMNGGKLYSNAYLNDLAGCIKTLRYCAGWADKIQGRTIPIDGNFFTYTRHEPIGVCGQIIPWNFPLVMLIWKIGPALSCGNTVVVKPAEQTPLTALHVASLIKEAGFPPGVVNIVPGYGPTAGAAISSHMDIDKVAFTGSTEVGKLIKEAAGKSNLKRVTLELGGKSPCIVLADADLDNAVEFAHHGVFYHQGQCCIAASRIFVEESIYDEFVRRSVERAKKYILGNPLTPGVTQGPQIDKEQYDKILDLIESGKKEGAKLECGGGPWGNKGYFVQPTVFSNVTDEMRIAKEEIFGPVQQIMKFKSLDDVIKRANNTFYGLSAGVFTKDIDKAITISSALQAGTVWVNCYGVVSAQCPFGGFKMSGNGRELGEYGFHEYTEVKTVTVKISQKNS
As to `Cc1cc(C)cc(NC(=O)N(C)Cc2ccccc2)c1`, the “activity, negative = inhibition” value is 0.822%.

With `CCCc1nc2c([nH]1)C(c1cccnc1)C(C#N)=C(N)O2` (stereo unspecified), the Potency was 7.94 µM (active).

Consider `C/C(=N\NC(=O)C(N)=O)c1ccc2c(c1)OCCO2`, for which the “activity, negative = inhibition” value was 12.7%.

As for `O=C(NC1CC1)C1CCCN(C(=O)NC2CCCCC2)C1` (stereo unspecified), the “activity, negative = inhibition” value is 2.75%.

As to `O=C(NC1CCCCC1)c1cc([N+](=O)[O-])ccc1N1CCOCC1`, the “activity, negative = inhibition” value was -8.05%.

On to `COc1cc(CN2CC(C)CC(C)C2)cc([N+](=O)[O-])c1O` (stereo unspecified), for which the “activity, negative = inhibition” value is -4.5%.

Take `CC(NC(=S)Nc1ccc(OC(F)F)cc1)c1ccc(F)cc1` (stereo unspecified): the “activity, negative = inhibition” value is -6.11%.

Turning to `O=C(NN1C(=O)C2C3C=CC(O3)C2C1=O)c1ccncc1` (stereo unspecified), the Potency was 17.8 µM (active).

For the molecule `COc1ccc(NS(=O)(=O)c2cc(NC(=O)C3CCCCC3)ccc2N2CCOCC2)cc1`, the Potency was 2.51 µM (active).

As to `Fc1ccc(N2CCN(Cc3cnc(Oc4ccc(Br)cc4)s3)CC2)cc1`, the “activity, negative = inhibition” value is -1.13%.

As for `CCNC(=S)Nc1ccc(OC(F)(F)F)cc1`, the “activity, negative = inhibition” value is 4.74%.

`CCCCn1nc(C(=O)OCC(=O)Nc2sccc2C(N)=O)c2ccccc2c1=O`: the “activity, negative = inhibition” value is -11.1%.

With `CCn1c(CSc2ncccn2)nnc1SCC(=O)N1c2ccccc2CC1C` (stereo unspecified), the Potency is 25.1 µM (active).

In the case of `Cc1ccc(S(=O)(=O)N2CCN(CC(=O)N/N=C/c3ccc(Br)s3)CC2)cc1`, the “activity, negative = inhibition” value was 0.942%.

In the case of `CC(OC(=O)c1ccccc1OCc1ccc(Cl)cc1)C(N)=O` (stereo unspecified), the “activity, negative = inhibition” value was 2.06%.

As to `O=C(CC1SCCNC1=O)Nc1ccc(Cl)c(Cl)c1` (stereo unspecified), the “activity, negative = inhibition” value was -1.94%.

Take `COc1ccc(C(=O)Nc2cccnc2)cc1C(=O)Nc1cccnc1`: the “activity, negative = inhibition” value is 8.94%.

Turning to `CCCCC(NC(=O)c1cccc(Br)c1)C(=O)O` (stereo unspecified), the “activity, negative = inhibition” value is 5.42%.

In the case of `CCOc1ccc(NS(=O)(=O)c2ccc(C)c(C(N)=O)c2)cc1`, the “activity, negative = inhibition” value is 10.6%.

Consider `Cc1cccc(C)c1OCC(O)CN1CCCCC1` (stereo unspecified), for which the “activity, negative = inhibition” value is 0.0933%.

Take `OC(CN=c1sc2ccccc2n1CC(O)COc1ccccc1)COc1ccccc1` (stereo unspecified): the Potency is 2.82 µM (active).

Regarding `O=C(NCc1ccc(F)cc1)C(c1ccccc1)N(C(=O)c1csnn1)C1CC1` (stereo unspecified), the “activity, negative = inhibition” value is -7.36%.

On to `COC(=O)[C@H](Cc1ccccc1)NC(=O)[C@@H]1C[C@H]1[C@@H](NC(=O)OCc1ccccc1)c1ccccc1`, for which the “activity, negative = inhibition” value is 17.6%.

Turning to `Cc1ccc(S(=O)(=O)N2CCCC2C(=O)OCc2nc3sc(C)c(C)c3c(=O)[nH]2)cc1` (stereo unspecified), the “activity, negative = inhibition” value was -11.1%.

For `CC/C(Cc1ccccc1)=N/NC(=O)CCn1nnc2ccccc21`, the “activity, negative = inhibition” value was -4.78%.

For `O=C1CN(C(=O)COC(=O)c2cnc(Cl)c(Cl)c2)c2ccccc2N1`, the Potency is 1.26 µM (active).

In the case of `COc1cccc(CC2(CO)CCN(Cc3cnc(-c4cccc(C)c4)nc3)CC2)c1`, the “activity, negative = inhibition” value is -0.151%.

For the molecule `Cn1c(=O)c2cc(S(=O)(=O)NCCC(=O)Nc3ccc(F)cc3F)ccc2n(C)c1=O`, the “activity, negative = inhibition” value is -1.54%.

Turning to `COc1ccc(OC)c(C(=O)c2coc3ccc(O)c(CN4CCOCC4)c23)c1`, the “activity, negative = inhibition” value was -9.73%.

For `O=C(Nc1ccccc1N1CCCCC1)c1cccc(F)c1`, the “activity, negative = inhibition” value is -9.96%.

As to `Cc1cccc(OCC(=O)NC(=S)Nc2ccccc2N2CCOCC2)c1`, the “activity, negative = inhibition” value was -11.4%.

As for `Cc1cc(C)c2c(-n3cccc3)c(NC(=O)OCc3ccccc3)sc2n1`, the “activity, negative = inhibition” value is 5.3%.

Turning to `CN1CCN(CC(=O)Nc2cccc([N+](=O)[O-])c2)CC1`, the “activity, negative = inhibition” value is 0.065%.

Take `CN1CCC(=NNC(=O)CN(c2cccc(Cl)c2)S(C)(=O)=O)CC1`: the “activity, negative = inhibition” value was 10.8%.

Consider `COc1ccc(NC(=O)CCNS(=O)(=O)c2ccc3c(c2)c(=O)n(C)c(=O)n3C)cc1OC`, for which the “activity, negative = inhibition” value was 4.29%.

For the molecule `CC[N+]1(CC)CC2=Cc3ccccc3CC2C1` (stereo unspecified), the “activity, negative = inhibition” value is 8.47%.

As for `O=C(NC(=S)Nc1ccc2oc(=O)ccc2c1)c1ccc(-c2cccc(Cl)c2Cl)o1`, the Potency was 11.2 µM (active).

`Cn1ccc(NC(=O)Nc2ccc(Cl)cc2)n1`: the “activity, negative = inhibition” value was 13%.

As to `Cc1cc(C)cc(OCC(=O)NCc2cc(C)nc3ccccc23)c1`, the “activity, negative = inhibition” value is -4.15%.

In the case of `CNC(=O)COc1ccc(S(=O)(=O)Nc2ccccc2)cc1`, the “activity, negative = inhibition” value is -2.45%.

Regarding `COc1ccc(NC(=O)C(C)SCc2ccccc2)cc1` (stereo unspecified), the “activity, negative = inhibition” value was 1.4%.

For the molecule `CC(CC(=O)O)C(=O)c1ccc(Cl)c([N+](=O)[O-])c1` (stereo unspecified), the “activity, negative = inhibition” value was 8.97%.

Consider `CC(C)(O)C#Cc1ncc(C(F)(F)F)cc1Cl`, for which the “activity, negative = inhibition” value is 8.76%.

Consider `O=C(N/N=C\c1ccc(Br)cc1)c1ccc(Cn2cccn2)o1`, for which the “activity, negative = inhibition” value is 1.46%.

For `CCSc1sc(CC)cc1C=O`, the “activity, negative = inhibition” value was 16.6%.

As to `Cc1cc(C)nc(N/N=C/c2c(C)oc3ccccc23)n1`, the “activity, negative = inhibition” value is 1.58%.

As to `C/C=C/c1ccc(OCC(O)CN2CCCCCCC2)c(OC)c1` (stereo unspecified), the “activity, negative = inhibition” value was -7.83%.

As for `COc1ccc(N2CCN(C(=O)CCSCc3ccccc3F)CC2)cc1`, the “activity, negative = inhibition” value was -6.05%.

Turning to `O=C1Nc2cc(Cl)c(Cl)cc2N(O)N1c1ccccc1Cl`, the “activity, negative = inhibition” value is 6.43%.

On to `CCn1c(O)c(N=NC2=NC(=O)CS2)c2cc(C)ccc21`, for which the Potency is 14.1 µM (active).

As to `CN(C)c1ccc(C=C2C(=O)OC3(CCCC3)OC2=O)cc1`, the Potency is 0.251 µM (active).

As for `Cc1cccc(NC(=O)CSc2nnc(-c3ccco3)o2)c1`, the “activity, negative = inhibition” value is -0.84%.

Regarding `Cc1[nH]n(C)c(=O)c1C(=O)c1c(-c2c(Cl)cccc2Cl)noc1C`, the Potency was 8.91 µM (active).

`Cc1nc2cnc(Nc3ccccc3)nc2n(C[C@H]2CCCO2)c1=O`: the “activity, negative = inhibition” value was 8.56%.

As to `CN1CCN(C(=O)N2c3ccccc3CCc3ccccc32)CC1`, the “activity, negative = inhibition” value was -5.02%.

Regarding `CCC(C)NC(=O)/C=C/c1ccc(S(=O)(=O)NCc2ccco2)cc1` (stereo unspecified), the Potency is 17.8 µM (active).
